“And” between values parts separate entries of the source, which are not always exact repeats. Equal entries are not always repeated. Results filed as inconclusive are left out. The source made the active and inactive calls.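 The calls were made as follows, unless noted: active = thallium flux through the channel raised or lowered by more than 3 SD from vehicle-only wells, actives on both sides; inactive = the rest.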

The record followed here is PubChem BioAssay.

Test [1] can be described thus: GFP-Q80 aggregate reduction, neuronal-like cells, cell-based, NGF-treated PC12, GFPQ80 (AID 1614).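 Also: lower means fewer inclusions and 0 means no inclusions at all.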 Particulars: PC12 NGF-treated GFP-polyQ80 inclusion reduction.
Test [2] is described as follows: signal quenchers or enhancers, Cy5 substrate/SSB – biochemical, NIH Clinical Collection, E. coli SSB, artefact control for HCV NS3 helicase inhibitor project (AID 743268; call rule not given here). The following applies: Cy5-oligo bound E. coli SSB, fluorescence interference.
Test [3] is described as follows: viability loss in pontine glioma line – cell-based, SU-DIPG-XIII, MIPE4.0, CellTiter-Glo, qHTS, dose response (AID 1347061; cut-off not given, nearly all actives have AC50 up to about 37 µM;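 also: cells exposed to compound for 48 hours before readout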). Particulars: CellTiter-Glo ATP luminescence.
The nature of test [4]: viability loss in pontine glioma line – cell-based, JHH-DIPG-1, MIPE4.0, CellTiter-Glo, qHTS, dose response (AID 1347062; cut-off not given, nearly all actives have AC50 up to about 27 µM). Particulars: JHH-DIPG-1 viability, CellTiter-Glo ATP luminescence.
Test [5] in a line: viability loss in pontine glioma line – cell-based, SU-DIPG-IV, MIPE4.0, CellTiter-Glo, qHTS, dose response (AID 1347063; cut-off not given, nearly all actives have AC50 up to about 30 µM;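 also: compound exposure lasted 48 hours before the viability readout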). The following applies: CellTiter-Glo ATP luminescence.
Test [6] in a line: growth inhibition of DIPG cells – cell-based, MIPE4.0 library, CellTiter-Glo luminescence, qHTS (AID 1347066; cut-off not given, nearly all actives have AC50 up to about 30 µM;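 also: cells exposed to compound for 48 hours before readout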). The following applies: SU-DIPG-VI viability, CellTiter-Glo ATP luminescence.
A short description of test [7]: growth inhibition of DIPG cells – cell-based, MIPE5.0 library, qHTS (AID 1347068; cut-off not given, nearly all actives have IC50 up to about 30 µM). The following applies: SU-DIPG-XXV viability.
The subject of the next test is F380Y/beta1. Briefly: BK channel mutant inhibitors and activators – cell-based, U2OS BacMam, thallium flux, beta subunits, selectivity assay, profiling panel (AID 1259406).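 Also: initial slope of Thallos dye fluorescence rise after thallium is added; log ratio against the mean of 0.3% DMSO vehicle wells on the same plate.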 Particulars: U2OS BacMam BK variants, at 30 µM.
For another test, the system named is F380Y/beta4. The test is described as above. Particulars: U2OS BacMam BK variants, at 30 µM.
The test system of the next test is R275C/beta4. The description is as above. The following applies: U2OS BacMam BK variants, at 30 µM.
In the next test the test system is R275C/Slo1WT/beta2. The description is as above. Particulars: U2OS BacMam BK variants, at 30 µM.
The subject of test [8] is Aerobactin synthetase IucA (Klebsiella pneumoniae). Briefly: inhibition of K. pneumoniae IucA enzyme – biochemical, Tocris library, absorbance (AID 1345561; call rule not given here;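 also: 100% = enzyme without compound and 0% = no enzyme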). The following applies: purified IucA enzyme assay, absorbance (OD) read-out; stronger effect = lower value;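 tested at 8 µM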.
A short description of test [9]: growth inhibition, single agent or in combination, cell-based, chromothripsis tumors, cisplatin or BGB combos (AID 1671449; in the data active = inhibition above about 80%;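 also: cells exposed for 96 hours; 0% = vehicle DMSO and 100% = killing by high DMSO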). The following applies: LFS_MB_P medulloblastoma cells.
A short description of test [10]: growth inhibition, single agent and combos, cell-based, chromothripsis tumors, cisplatin or BGB combos (AID 1671450; in the data active = inhibition above about 80%;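 also: cells exposed to compound for four days; 0% = vehicle DMSO and 100% = cell killing by high DMSO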). The following applies: HDN33 neuroblastoma cells, stronger effect = higher value.
Test [11] in a line: growth inhibition, single agents and combos, LFS_MB_1R, cell-based, cisplatin or BGB combos, synergistic combos for chromothripsis tumors (AID 1671452; in the data active = inhibition above about 80%;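 also: cells exposed for 96 hours before readout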). The following applies: LFS_MB_1R medulloblastoma cells, stronger effect = higher value.
Test [12] can be described thus: growth inhibition, single agents and combos, HTB85, cell-based, BGB or cisplatin IC20 combos, synergistic combos for chromothripsis tumors (AID 1671453; in the data active = inhibition above about 80%;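 also: cells exposed for 96 hours before readout; 0% = vehicle DMSO and 100% = high DMSO killing control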). Particulars: HTB85 osteosarcoma cells, drug combinations, stronger effect = higher value.
A short description of test [13]: growth inhibition, MDA-MB-436, cell-based, BGB or cisplatin combos, synergistic combos for chromothripsis tumors (AID 1671458; call rule not given here;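 also: cells exposed for 96 hours; 0% = vehicle DMSO and 100% = killing by high DMSO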). Particulars: MDA-MB-436 breast carcinoma growth inhibition, drug combinations, stronger effect = higher value.
Test [14] can be described thus: BT084 cell growth, single and combined drugs, ICGC_MB145, cisplatin and BGB IC40 combos (AID 1671461; in the data active = inhibition above about 80%;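 also: cells exposed to drugs for 96 hours; 0% = vehicle DMSO and 100% = high DMSO full killing control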). Particulars: BT084 medulloblastoma cells, drug combinations, stronger effect = higher value.
Test [15] is described as follows: RCMB18 cell growth, single agent and combined, cisplatin and BGB IC40 combos (AID 1671462; in the data active = inhibition above about 80%;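 also: cells exposed to compound for four days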). The following applies: RCMB18 medulloblastoma cells, stronger effect = higher value.
The nature of test [16]: CRL1545 cell growth, single agent and combined, cisplatin and BGB IC20 combos (AID 1671464; in the data active = inhibition above about 80%;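 also: cells exposed to compound for 96 hours before readout; 0% = vehicle DMSO and 100% = high DMSO killing control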). The following applies: CRL1545 osteosarcoma cells, stronger effect = higher value.
[17] abbreviates: measured here: combination with BGB IC40, at 0.05 µM.
Where [18] appears, read: measured here: with BGB IC20 combination, at 0.5 µM.
Where [19] appears, read: measured here: with cisplatin IC20 combination, at 0.5 µM.
Where [20] appears, read: measured here: combination with cisplatin, at 0.5 µM.

Compound `CC(C)(C)NCC(O)c1ccc(O)c(CO)c1` (stereo not given) gave an inclusion score in test [1] of 2. In test [2], the fluorescence ratio is 0.96 (inactive). Besides, the outcome in [3], in test [4], in test [5], in [6] and in test [7] was inactive.
As for `COC(=O)C1=C(C)NC(C)=C(C(=O)OCCN(C)Cc2ccccc2)C1c1cccc([N+](=O)[O-])c1` (stereo not given), in test [2], the fluorescence ratio is 1.15 (inactive). The log fold change Tl+ flux in the test on F380Y/beta1 is -0.0357 (inactive); with F380Y/beta4, -0.137 (active); in the test on R275C/beta4 it was 0.196 (active); in the test on R275C/Slo1WT/beta2 it was 0.00258 (inactive).
On to `CCN(CC)CCOc1ccc(Cc2ccccc2)cc1`, for which, in test [8], the remaining activity was 100% (inactive). Also, the result in test [6] and in [7] was inactive.
In test [1], `CN/C(=C\[N+](=O)[O-])NCCSCc1ccc(CN(C)C)o1` registered an inclusion score of 2. Besides, in test [2], the fluorescence ratio is 0.103 (active). Moreover, the log fold change Tl+ flux is -0.0094 (inactive) in the test on F380Y/beta1, 0.0499 (inactive) in the test with F380Y/beta4, -0.0213 (inactive) with R275C/beta4 and -0.015 (inactive) in the test with R275C/Slo1WT/beta2.
As to `COc1ccc2cc([C@H](C)C(=O)O)ccc2c1`, the inclusion score in test [1] was found to be 2. For the same compound, the remaining activity in test [8] is 75.8% (inactive). For the same compound, the call in test [3], in test [4], in test [5], in test [6] and in test [7] was inactive. In addition, the log fold change Tl+ flux is 0.0107 (inactive) with F380Y/beta1, -0.000569 (inactive) in the test on F380Y/beta4, -0.0294 (inactive) in the test with R275C/beta4 and 0.0377 (inactive) in the test with R275C/Slo1WT/beta2.
`Cc1cc(NS(=O)(=O)c2ccc(N)cc2)no1` registered an inclusion score in [1] of 2. For the same compound, the fluorescence ratio in [2] was 1.03 (inactive). The AC50 in test [3] is 2960 nM (active). The compound was classed as inactive in test [4] and in test [5]. Also, the log fold change Tl+ flux was -0.0321 (inactive) in the test on F380Y/beta1, -0.00222 (inactive) in the test with F380Y/beta4, -0.0559 (inactive) in the test on R275C/beta4 and -0.0702 (inactive) in the test on R275C/Slo1WT/beta2.
As for `COc1cc(Cc2cnc(N)nc2N)cc(OC)c1OC`, the inclusion score in [1] is 2. In addition, in test [2], the fluorescence ratio is 0.97 (inactive). Further, the log fold change Tl+ flux in the test on F380Y/beta1 is 0.057 (inactive); in the test with F380Y/beta4, 0.0143 (inactive); in the test with R275C/beta4, 0.00256 (inactive); in the test with R275C/Slo1WT/beta2 it was 0.00876 (inactive).
On to `CC(C)NCC(O)COc1cccc2[nH]ccc12` (stereo not given), for which, in test [1], the inclusion score came out at 2. Moreover, in test [2], the fluorescence ratio is 0.9 (inactive). The remaining activity in [8] is 101% (inactive). Further, the log fold change Tl+ flux with F380Y/beta1 was 0.0264 (inactive); in the test on F380Y/beta4 it was 0.000781 (inactive); in the test with R275C/beta4, -0.00429 (inactive); with R275C/Slo1WT/beta2 it was 0.017 (inactive).
For the compound `CNCCCN1c2ccccc2CCc2ccccc21`, the fluorescence ratio in [2] was 0.96 (inactive). Also, the log fold change Tl+ flux in the test with F380Y/beta1 is 0.022 (inactive); with F380Y/beta4, 0.144 (active); in the test with R275C/beta4, 0.123 (inactive); in the test on R275C/Slo1WT/beta2 it was -0.0879 (inactive).
The corresponding values for `O=C(O)CCc1nc(-c2ccccc2)c(-c2ccccc2)o1` are 1.04 (inactive), 0.171 (active), 0.0201 (inactive), 0.0678 (inactive) and 0.0514 (inactive).
Take `C[C@@H](C1=C(CCN(C)C)Cc2ccccc21)c1ccccn1`: the remaining activity in test [8] was 105% (inactive).
Compound `CC12CCC(CC1)C(C)(C)O2` returned an inclusion score in test [1] of 2.
As to `CN1C(=O)CC[C@H]1c1cccnc1`, the inclusion score in test [1] amounted to 2. The fluorescence ratio in test [2] was 1.01 (inactive).
`COc1ccccc1N1CCN(CCCCNC(=O)c2ccc(-c3ccc(C(C)=O)cc3)cc2)CC1`: in [8], the remaining activity was 111% (inactive).
With `CN1CCN(C2=Nc3cc(Cl)ccc3Nc3ccccc32)CC1`, the fluorescence ratio in test [2] is 1.04 (inactive). Further, in [8], the remaining activity is 121% (inactive). Moreover, the call in test [4], in [5], in test [6] and in test [7] was inactive. Also, the log fold change Tl+ flux in the test on F380Y/beta1 is 0.177 (active); in the test on F380Y/beta4, 0.214 (active); in the test with R275C/beta4, 0.137 (active); in the test with R275C/Slo1WT/beta2, 0.0195 (inactive).
In test [1], `CCCC(CCC)C(=O)O` came in with an inclusion score of 2. For the same compound, the fluorescence ratio in test [2] is 1.04 (inactive). Moreover, the compound was classed as inactive in test [3], in test [6] and in [7]. The inhibition is -13.2% (inactive) and -3.77% (inactive) in test [9] (at 0.5 µM, stronger effect = higher value); -6.05% and -4.21% in test [9] (measured here: combination with BGB IC20, at 0.005 µM); -31.2% and 0.129% in [9] (measured here: combination with BGB IC40, at 0.005 µM); -32.2% and 12.9% in test [9] (setting [17]); -39.1% and -9.89% in test [9] (measured here: combination with cisplatin, at 0.5 µM, stronger effect = higher value); -24.7% and -24.2% in test [9] (measured here: combination with cisplatin, at 5 µM, stronger effect = higher value). The inhibition in test [10] (BGB combo, at 5 µM) is -30.6% and 8.86%; in test [10] (at 0.5 µM), -23.5% (inactive) and 13.8% (inactive); in [10] (cisplatin combo, at 5 µM) it was -2.31% and 15.6%; in test [10] (setting [18]), -33% and 14.7%; in [10] (setting [19]), 0.437% and 10.4%; in [10] (single agent, at 5 µM) it was -20.1% and 11%. The inhibition in test [11] (at 0.5 µM) is -27.6% (inactive) and -16.5% (inactive); in [11] (setting [17]), -35.5% and -12.1%; in test [11] (setting [20]), -35% and -39.3%; in test [11] (measured here: combination with cisplatin, at 5 µM) it was 2.7% and -48.1%; in test [12] (at 0.5 µM), -8.02% (inactive) and 3.4% (inactive); in test [12] (measured here: with BGB IC20, at 0.5 µM) it was -18.9% and -3.5%. Further, the inhibition was 53.9% and 3.4% in test [12] (measured here: with BGB IC20, at 5 µM); -4.12% and 2.48% in [12] (measured here: with cisplatin IC20, at 0.5 µM); -47.8% and -2.5% in test [12] (measured here: with cisplatin IC20, at 5 µM); -17.1% and 13.4% in test [12] (single agent, at 5 µM); -30.4% (inactive) and 1.93% (inactive) in [13] (at 0.5 µM); -29.6% and 4.62% in test [13] (measured here: BGB combination, at 0.5 µM). Also, the inhibition in test [13] (measured here: BGB combination, at 5 µM) was -20.8% and 1.95%; in test [13] (measured here: cisplatin combination, at 0.5 µM), -40.6% and 3.21%; in [13] (measured here: cisplatin combination, at 5 µM), -25.9% and 1.52%; in test [14] (at 0.5 µM) it was -33.9% (inactive) and -3.36% (inactive); in [14] (cisplatin combination, at 0.5 µM), -10.5% and -11.6%; in test [14] (cisplatin combination, at 5 µM), -5.4% and -1.37%. Further, the inhibition in test [14] (measured here: BGB IC40 combination 0.05 uM, at 0.05 µM) was -20.5% and -59.5%; in test [14] (single agent, at 5 µM) it was -18.9% and -8.84%; in test [15] (at 0.5 µM), -2.59% (inactive) and -3.82% (inactive); in [15] (cisplatin combo, at 5 µM) it was -12% and -15.7%; in [15] (measured here: BGB IC40 combination, at 0.05 µM) it was -2.36% and -1.73%; in test [15] (setting [20]) it was 10.5% and -4.92%. The inhibition in test [15] (single agent, at 5 µM) was -25.2% and -0.151%; in test [16] (at 0.5 µM), -19.7% (inactive) and -18.9% (inactive); in test [16] (setting [18]) it was -18.4% and -23.1%; in [16] (setting [19]), -23.1% and -18.8%; in [16] (single agent, at 0.05 µM) it was -52.6% and 9%; in test [16] (single agent, at 5 µM) it was 8.56% and -31.8%. Further, the log fold change Tl+ flux was -0.0195 (inactive) with F380Y/beta1, 0.0134 (inactive) with F380Y/beta4, 0.0354 (inactive) with R275C/beta4 and -0.0422 (inactive) in the test on R275C/Slo1WT/beta2.
